Compound activity deposited in PubChem by National Center for Advancing Translational Sciences (NCATS).
IDH1 R132H inh: human IDH1 R132H inhibition. O75874. IDH1-R132H enzyme, NADPH consumption, diaphorase/resazurin fluorescence. Potency, µM (highest dose often 76.6 µM), without a hit: top-dose activity change, negative = inhibition, actives largely listed as inhibitors. 390,000 tested, 0.093% active. AID 602179; also: potency is read from the fitted curve at half-maximal effect; % is scaled to controls: 0 for no effect and ±100 for the full control effect; nearly all actives have a fitted effect of over 65% in size
Target sequence (O75874 whole entry R132H, stated change not applied): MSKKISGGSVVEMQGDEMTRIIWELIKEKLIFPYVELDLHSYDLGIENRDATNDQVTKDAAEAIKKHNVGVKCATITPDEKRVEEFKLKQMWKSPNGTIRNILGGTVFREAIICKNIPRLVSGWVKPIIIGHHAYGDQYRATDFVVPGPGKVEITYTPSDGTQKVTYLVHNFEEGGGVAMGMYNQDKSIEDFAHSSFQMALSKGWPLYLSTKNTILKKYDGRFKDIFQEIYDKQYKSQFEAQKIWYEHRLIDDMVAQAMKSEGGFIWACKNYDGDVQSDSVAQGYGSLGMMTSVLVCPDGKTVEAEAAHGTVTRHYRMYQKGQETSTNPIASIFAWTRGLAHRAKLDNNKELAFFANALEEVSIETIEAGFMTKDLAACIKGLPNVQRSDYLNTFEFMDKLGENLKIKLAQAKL
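IDH1-R132H (0.5 ug/mL) preincubated 30 min with compound, then NADPH (0.016 mM) and alpha-KG (2 mM) added; 80 min at RT, pH 7.5. Remaining NADPH coupled via diaphorase/resazurin to fluorescence (540/590 nm); concentration-response curves normalized to no-enzyme control.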
IL2 activator: IL-2 activation; activation, % (series mostly up to about 46 µM); 360,000 tested, 0.065% active; IL-2 activation reporter assay, cell-based qHTS; stimulated with anti-CD3/CD4/CD28 beads; in transgenic mouse T cells; in the data active = activation above about 50%; inconclusive = mostly about 30% to 49%; also: 0% is about no effect
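Unstimulated transgenic mouse T cells preincubated 60 min with compound, then stimulated with anti-CD3/anti-CD4-coated beads plus anti-CD28 for 18 h at 37 degrees C. IL-2 response read as EGFP and DsRed fluorescence by plate cytometry.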
Giardia killer: kills Giardia lamblia; Giardia lamblia trophozoite viability; activity change, % at 7.66 µM, hits read low; 340,000 tested, 0.15% active; AID 540267; in the data active = activity change below about -80%; inconclusive = between about -30% and that limit;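 also: parasites exposed to compound for two days anaerobically before the ATP read; % is scaled to controls: 0 for no effect and ±100 for the full control effect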
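Killing of trophozoites was scored by loss of ATP luminescence after a 48 hrs anaerobic exposure to compounds at 37 deg C, using 100 cells per well.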
rTrxR1 inhibitor: blocks rat thioredoxin reductase 1; Potency, µM (titrated, usually from 114 µM), for inactives: top-dose activity change, negative = inhibition, hits mostly inhibitors; AID 588453; O89049; recombinant rTrxR1, NADPH fluorescence consumption, selenite substrate; 390,000 tested, 1% active; also: potency is read from the fitted curve at half-maximal effect; % is scaled to controls: 0 for no effect and ±100 for the full control effect; nearly all actives have a fitted effect of over 65% in size
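Rat TrxR1 (90 nM in the dispensed reagent) was pre-reduced with 400 uM NADPH for 5 min at room temperature, then incubated with compound for 15 min. After 400 uM selenite was added, NADPH fluorescence (Ex 340/Em 450 nm) was followed for 8 min.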
BRCA1 expr act: BRCA1 expression activation; MCF7-BRCA1-FFLuc reporter, luminescence, 48 h; response scale: scaled: vehicle 0%, 10 µM genistein 100%; Potency, µM (titrated, usually from 46.1 µM), without a hit: top-dose activation, most hits filed as activators; 380,000 tested, 1.1% active; AID 624202; also: potency is read from the fitted curve at half-maximal effect; nearly all actives have a fitted effect of over 80% in size
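Cells: MCF7-BRCA1-FFLuc, 2000/well. Exposure: 48 h, 37 °C, 5% CO2. Read: luminescence, 15 min post-substrate. Controls: genistein 10 microM (maximal activation), DMSO (neutral).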
TrxR1 substrate: substrates of rat thioredoxin reductase 1; 390,000 tested, 0.01% active; Potency, µM (series often up to 114 µM), inactives show at the highest dose activity change, negative = substrate turnover; purified TrxR1 substrate turnover, NADPH consumption readout; O89049; AID 588456; also: potency is read from the fitted curve at half-maximal effect; % is scaled to controls: 0 for no effect and ±100 for the full control effect; nearly all actives have a fitted effect of over 50% in size
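Rat TrxR1, dispensed at 90 nM, was prereduced with 400 uM NADPH (final) for 5 min at ~22 deg C, then incubated with compound 15 min before 400 uM selenite. A first-read NADPH fluorescence drop versus no-compound background flagged substrates.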
Starred values were filed as active, the others as inactive; ? = inconclusive; · = no result shown; [ ] = another dose, or the depositor's remark. Hits are enriched below; roughly 2.2% of the tested compounds scored in any of these assays. Unless noted, calls follow the shape of the dose curve; as a rule, active = well fitted curve in the direction sought with a large enough effect; inconclusive = small, poorly fitted or top-dose-only effect, or another doubt; inactive = no such curve, though single readings can be large; an effect the other way counts as inactive or inconclusive.

SMILES	IDH1 R132H inh	IL2 activator	Giardia killer	rTrxR1 inhibitor	BRCA1 expr act	TrxR1 substrate
CC(C)c1ccc(CN(C(=O)/C=C/c2ccco2)C2CCS(=O)(=O)C2)cc1 (configuration not stated)	3%	0	-5	14µM*	7%	0%[57.1 µM]
Cc1ccc(NC(=O)CCn2nnc3ccccc32)c(C)c1	6%	4	1	8%[11.4 µM]	?	12%[57.1 µM]
CN(C)Cc1cc(C(C)(C)C)c(O)c(C(C)(C)C)c1	20%	0	19	8.9µM*	1%	12%[57.1 µM]
Cc1c(NC2=C(Cl)C(=O)N(c3ccccc3Cl)C2=O)c(=O)n(-c2ccccc2)n1C	-1%	0	8	20µM*	-4%	9%
CC(C)CCSc1nc2c(c(=O)n(C)c(=O)n2C)n1Cc1ccccc1Cl	-17%	·	·	20%	·	9%
Nc1c(S(=O)(=O)c2ccccc2)c2nc3ccccc3nc2n1Cc1ccco1	-11%	-2	-2	?	-39%	209%
c1csc(-c2noc(COc3ccc4c(c3)CCCC4)n2)c1	8%	-3	3	2%	4µM*	-5%
CCCCOc1cccc(C(=O)NC(=S)Nc2cccnc2)c1	-1%	1	5	25µM*	-5%	-12%
O=C(Nc1ccc(Cl)cc1Cl)[C@@H]1CC=C[C@@H]2CCN(C3CC3)C(=O)[C@@H]21	·	·	·	2%	·	7%
O=C(CN1CCN(S(=O)(=O)c2ccc(F)cc2)CC1)Nc1ccc2c(c1)OCO2	5%	1	0	2%[57.1 µM]	-32%	4%[57.1 µM]
O=C(Nc1ccc2nc(-c3ccc(Br)o3)[nH]c2c1)c1cccs1	7%	2	-21	16µM*	10µM*	-1%
COc1ccccc1N1CCN(/N=C/c2ccc([N+](=O)[O-])cc2)CC1	2%	0	0	14%	5µM*	-8%
O=C(c1ccccc1)N1N=C(c2ccccc2)CC1c1ccccc1O (configuration not stated)	1%	-3	4	13%[57.1 µM]	-45%	4%[11.4 µM]
CCc1ccc(S(=O)(=O)c2cn(CC)c3cc(N4CCCCC4)c(F)cc3c2=O)cc1	-1%	·	·	61%	·	31%
O=C(OCC(=O)N1CCOCC1)c1ccccc1Cc1ccccc1	2%	-2	-13	-9%	2µM*	-10%
COc1ccc2nc(SCC(=O)NCc3ccccc3)[nH]c2c1	1%	1	12	-13%	-17%	-7%
Cc1ccc(OCC(=O)Nc2ccc3nc(SCC(=O)N4CCCC4)sc3c2)cc1C	-2%	·	·	24%	·	-1%
Cc1c(C(=O)NC2CCC(C)CC2)oc2ccccc12 (configuration not stated)	-5%	-3	-1	30%	5µM*	-2%
COc1ccc(-c2noc(-c3csc([C@@H]4C[C@H](O)[C@@H](CO)O4)n3)n2)cc1OC	·	0	·	·	14µM*	·
COc1ccc(NC(=O)Cn2c(C)c3cnn(-c4ccccc4)c(=O)c3c2C)c(OC)c1	0%	·	·	-7%	7%	-6%
O=C(NCc1ccccc1)c1cnc2n(c1=O)CCS2	-6%	0	6	?	37%	-10%
COC(=O)Nc1ccccc1C(=O)N1CCN(c2ccc(C)cc2)CC1	2%	0	-6	-1%	?	2%
O=C(c1ccco1)n1nc(-c2ccccc2)nc1SCc1ccccc1	-2%	-2	-14	0%	2.8µM*	-6%
Cc1oc(-c2ccccc2F)nc1CS(=O)CC(=O)NC(C)C (configuration not stated)	27%	·	·	40µM*	·	1%
CC(Nc1ccc(-c2nc(-c3ccncc3)no2)cc1[N+](=O)[O-])c1ccccc1 (configuration not stated)	11%	·	·	6%	4%	-1%
SMILES	IDH1 R132H inh	IL2 activator	Giardia killer	rTrxR1 inhibitor	BRCA1 expr act	TrxR1 substrate
COc1cc2c(=O)c(S(=O)(=O)c3ccc(F)cc3)cn(Cc3ccccc3C)c2cc1OC	-9%	·	·	-3%	-17%	0%
O=C(/C=C/c1ccc(Br)cc1)c1ccco1	12%	-6	1	-39%	-9%	4%[57.1 µM]
Cc1ccc(S(=O)(=O)N(C)C)cc1NC(=O)c1cc(-c2ccco2)nc2ccccc12	10%	-1	2	3.5µM*	-11%	63%
COC(=O)c1ccccc1S(=O)(=O)N1CCn2cccc2C1C (configuration not stated)	-2%	0	-3	7%[57.1 µM]	-13%	3%[57.1 µM]
COc1ccc(C(=O)Nc2cnc3ccccn3c2=O)cc1	3%	-1	2	0%	4.5µM*	-5%
Cc1ccc(C2CCN(C(=O)Nc3ccccc3)C2)cc1 (configuration not stated)	8%	0	-27	0%	5µM*	-4%
O=C(CCCCCBr)N1CCC(CC2CC(c3ccc(Cl)cc3)=NO2)(C(=O)NCC2CCCCC2)CC1 (configuration not stated)	13%	63*	-21	4%	28%	3%
CC(C)c1cnc2c(c1SCc1cccc(C(F)(F)F)c1)c(=O)n(C)c(=O)n2C	11%	·	·	11%[57.1 µM]	·	0%[57.1 µM]
O=C1CC(=O)N(CCNc2ncc(C(F)(F)F)cc2Cl)C(=O)N1	-4%	2	2	-25%[57.1 µM]	0%	-2%
COc1ccc(-c2cc3ccc(OCC(C)=O)cc3oc2=O)cc1OC	-2%	-2	-9	-20%	10µM*	43%
O=C(NN(c1ccccc1)c1ccccc1)c1ccc([N+](=O)[O-])o1	-8%	0	-89*	-15%	-59%	-6%
CCc1nnc(NC(=O)CSc2ccc(-c3ccc(C)cc3)nn2)s1	-2%	0	-18	13%[57.1 µM]	11µM*	8%[57.1 µM]
COc1ccccc1NC(=O)CSc1oc(-c2ccccc2)nc1S(=O)(=O)c1ccccc1	24%	·	·	17%	·	9%[2.29 µM]
O=C(O)/C=C/C(=O)c1c(-c2ccccc2)[nH]c2ccccc12	8%	0	-16	45µM*	-44%	-7%
COc1cc(/C=C/c2ccnc3ccccc23)ccc1N(C)C	·	·	·	-9%	11%	-8%
CCn1c(CNC(=O)c2ccc(OC)cc2)nnc1SCC(=O)Nc1ccc(F)cc1	13%	·	·	8%	-9%	4%
NC(=O)c1ccccc1NC(=S)NC(=O)CCc1ccccc1	-1%	-1	-5	-31%	-58%	-14%
NC(=O)COc1ccc(/C=C2\C(=O)ON=C2c2ccccc2)cc1	5%	-6	-9	28µM*	0%	-8%
CCOc1ccc(NC(=O)C2CCCN(c3nn4cc(-c5ccc(OC)cc5)nc4s3)C2)cc1 (configuration not stated)	11%	·	·	-1%	·	-8%
CSc1ccccc1C(=O)Nc1nc2ccccc2c(=O)[nH]1	0%	0	26	3%	11µM*	-3%
COc1ccc(CCNC(=O)Cc2c(C)c3cc4c(C(C)(C)C)coc4c(C)c3oc2=O)cc1	0%	·	·	11%	·	1%
O=C(Nc1c(-c2ccccc2)nc2ccccn12)c1ccc(Br)cc1	-23%	·	·	13%	-10%	3%
CCc1cccc(C)c1NC(=O)C1CCN(c2nnc(C)c3c(C)n(-c4ccccc4)nc23)CC1	-10%	·	·	15%	·	-1%
COc1ccc(/C=C2\SC(=O)N(CC(=O)Nc3ccc(O)cc3)C2=O)cc1OC	-10%	0	10	18%	-4%	20%
